# Source: PubChem BioAssay (National Center for Advancing Translational Sciences (NCATS))
# Sampled rows, rich in hits. Any-hit rate of the full collection: about 2.7%.
# Tau fibril FP: tau fibrillization inhibition (FP); P10636; K18 P301L tau heparin fibrillization, Alexa594 FP, 6 h; Potency, µM (titrated, usually from 57.7 µM), for the others: top-dose activity, negative = inhibition, hits mostly inhibitors; 280,000 tested, 0.39% active; also: potency is read from the fitted curve at half-maximal effect; nearly all actives have a fitted effect of over 55% in size
# Target sequence (P10636 561-689 P618L limits assumed): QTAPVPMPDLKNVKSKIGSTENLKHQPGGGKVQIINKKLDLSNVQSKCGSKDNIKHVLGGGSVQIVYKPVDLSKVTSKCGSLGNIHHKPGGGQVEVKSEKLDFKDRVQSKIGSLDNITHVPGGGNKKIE
#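 Recombinant K18 P301L […], labeled with Alexa 594 at 0.24 uM over 15 uM unlabeled; heparin inducer 20 uM final; 37 C, 6 hr; FP endpoint.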
# Tau fluor counter: counter-screen for tau fibril formation inhibitors. tau K18 P301L Alexa594 fluorescence, heparin fibrillization. Potency, µM (titrated, usually from 57.7 µM), inactives show top-dose activity change, negative = decrease. 280,000 tested, 0.93% active. AID 1463; also: potency is read from the fitted curve at half-maximal effect; nearly all actives have a fitted effect of over 55% in size
#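 Human tau K18 P301L (15 uM unlabeled, 0.24 uM Alexa 594-labeled) in 100 mM sodium acetate pH 7 with 20 uM heparin, 6 hr at 37 C. ThT 30 uM added, 1 hr ambient; Alexa 594 FP and total fluorescence read at 555/632 nm.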
# Tau fibril ThT: blocks human tau fibril formation measured by thioflavin T; P10636; recombinant tau K18 P301L (four-repeat tau fragment), heparin-induced fibrillization, ThT fluorescence; 270,000 tested, 2.1% active; Potency, µM (titrated, usually from 57.4 µM), inactives show at the highest dose activity, negative = inhibition, most hits filed as inhibitors; AID 1460; also: potency is read from the fitted curve at half-maximal effect; nearly all actives have a fitted effect of over 55% in size
#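 In this qHTS, human K18 P301L tau is incubated with compound and heparin for 6 hr at 37 C, and Thioflavin T fluorescence then reports fibril load.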
# Coupling enz: inhibits coupling enzyme system, counter-screen for aldolase hits | coupling enzyme system counterscreen, AmpLite Red fluorescence | activity change, negative = inhibition, % at 58.2 µM, hits read low | 290,000 tested, 0.67% active | AID 2472; in the data active = activity change below about -30%
#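 Activity here indicates interference with the coupling reaction, not aldolase inhibition. Compounds at 57.5 uM final met coupling enzymes for 10 min at RT; substrate and AmpLite Red detection followed, with a 525/598 nm fluorescence read after 20 min.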
# * = called active by the depositor; ? = inconclusive; / = no result given; [ ] = remark or other dose. Unless noted, calls follow the shape of the dose curve; as a rule, active = well fitted curve in the direction sought with a large enough effect; inconclusive = small, poorly fitted or top-dose-only effect, or another doubt; inactive = no such curve, though single readings can be large; an effect the other way counts as inactive or inconclusive. % is scaled to controls: 0 for no effect and ±100 for the full control effect.
SMILES,Tau fibril FP,Tau fluor counter,Tau fibril ThT,Coupling enz
COc1ccc(S(=O)(=O)NCCc2csc(-c3cccc(F)c3)n2)cc1OC,-7%,-9%,0%,/
COC(=O)C1=C(C(=O)OC)[C@@H]2N(Cc3ccccc3)c3ccccc3[C@@]23C[C@@H](C(=O)OC)N(S(=O)(=O)c2ccc(OC)cc2)C3=N1,0%[11.6 µM],-14%[11.6 µM],-2%[11.5 µM],1
O=C(Cn1c(=O)n(Cc2nc(-c3ccccc3)no2)c(=O)c2cc3c(cc21)OCO3)Nc1ccccc1,28µM*,-27%,16%,/
COc1cccc(-c2nc(CS(=O)(=O)CC(=O)Nc3c(C)cc(C)cc3C)c(C)o2)c1,-6%,13%,-1%,/
CCCCN(Cc1cccs1)S(=O)(=O)c1cc(-c2cc(C)no2)ccc1C,-5%,-23%,-1%,/
OCC1OC(c2ccccc2)C=CC1Oc1cc(Cl)cc(Cl)c1 (configuration not stated),1%[11.6 µM],-20%[11.6 µM],-15%[11.5 µM],2
O=C(Nc1ccc([N+](=O)[O-])cc1Cl)c1cc(Cl)ccc1O,6%,?,7.1µM*,-3
Cc1cccc(CS(=O)(=O)c2ncc(Cl)c(C(=O)Nc3nc4ccc(F)cc4s3)n2)c1,-9%,-23%,10µM*,/
Cc1ccc(NC(=O)CSc2nc(-c3cccs3)nc3cc(=O)[nH]n23)cc1,-1%,2%,-2%,/
CN(C)c1ncc2nc(-c3cccc(C#N)c3)c(=O)n(C[C@H]3CCCO3)c2n1,/,/,/,-1
C=C(C)COc1ccc(-c2[nH]ncc2Oc2ccccc2OCC)c(O)c1,?,4µM*[quencher],?,-3
COc1ccc2c(c1OC)C(Cc1ccccc1)N1CCc3cc4c(cc3C1C2)OCO4 (configuration not stated),?,?,16µM*,-13
Cc1ccc(NC(=O)COc2cccc(/C=C3\SC(=S)N(CCC(=O)O)C3=O)c2)cc1Cl,-1%,-13%,13µM*,10
COC(=O)C(CCSC)NC(=O)c1cc2c(n(-c3ccc(C)cc3)c1=O)CC(C)(C)CC2=O (configuration not stated),3%,-18%,-17%,/
COc1ccc(Nc2cc(C(=O)NCCCN3CCN(c4ccc(OC)cc4)CC3)c3ccccc3n2)cc1,-2%,4µM*[quencher],14µM*,/
c1ccc(OCCSc2nnc3sc4ccccc4n23)cc1,-6%,-18%,?,-39*
Cc1ccc(C)c(CNC(=O)CN2C(=O)CSc3ccc(S(=O)(=O)N(C)C)cc32)c1,-2%,-8%,-2%,/
COc1cc(/C=C2\SC(=O)N(c3cccc(Cl)c3)C2=O)cc([N+](=O)[O-])c1O,2%,?,8.9µM*,13
O=C(CN1C=NS(=O)(=O)c2ccccc21)Nc1ccc(F)cc1,-7%,-12%,-2%,/
CC(C)CN=Cc1c(O)c([N+](=O)[O-])cc2oc3c(c12)CCCC3,?,?,4.5µM*,-32*
O=c1cc(-c2ccc(O)cc2)oc2c(O)c(O)c(O)c(O)c12,?,?,14µM*,-66*
CCc1ccc(OCc2ccccc2C(=O)Nc2ccc3nc(C)cc(N)c3c2)cc1,?,?,?,0
O=[N+]([O-])c1ccc(C2Oc3ccccc3C3CC(c4ccccc4)=NN32)s1 (configuration not stated),?,14µM*[quencher],14µM*,-11
Clc1cccc(/C(Cc2nc3ccccc3[nH]2)=N\Nc2ccccc2)c1,?,7.1µM*[quencher],?,1
Cc1ccc(NC(=S)Nc2cccc3cnccc23)cc1C,7%,9%,6%,-44*
SMILES,Tau fibril FP,Tau fluor counter,Tau fibril ThT,Coupling enz
C(=C\c1ccco1)/c1ccc2ccccc2n1,?,-22%,32µM*,-5
COc1ccc2cc(/C=C3\SC(=S)NC3=O)c(N3CCOCC3)nc2c1,4%,-24%,16µM*,10
Cc1ccc2occ(CC(=O)N(Cc3ccc(Cl)cc3)C3CCS(=O)(=O)C3)c2c1 (configuration not stated),-6%,-13%,2%,/
Cc1ccc2c(CN3CCCCC3)cc(=O)oc2c1C,/,/,/,4
[N-]=[N+]=Nc1ccc(C(=O)CSC[C@H](NC(=O)CC[C@H](N)C(=O)O)C(=O)NCC(=O)O)cc1,8%,3%,-11%,/
Cc1cccc(C(=O)N2CCc3cc(CNC(=O)c4ccc(Br)o4)ccc32)c1,8%,-13%,-10%,/
COc1ccc(S(=O)(=O)/N=C2\C=C(Nc3ccc(O)cc3)C(=O)c3ccccc32)cc1,/,/,/,-32*
CN=C1C([N+](=O)[O-])=CC=C2C1=NC1(CCCCC1)N2O,-1%,-6%,-1%,-45*
Cc1nnc(N/N=C/c2cc([N+](=O)[O-])c(N3CCC(C)CC3)cc2N2CCC(C)CC2)n1N,-14%,?,18µM*,-45*
COc1ccc(C(=O)Cc2cc(OC)c(OC)cc2[N+](=O)[O-])c(OC)c1,-1%,-9%,-8%,6
Cc1ccc(Nc2ncc(C(=O)N3CCN(c4ccc(F)cc4)CC3)c3ccccc23)cc1Cl,-12%,?,-2%,/
Nc1cc(N)c(OCC(F)(F)F)cc1OCC(F)(F)F,13µM*,?,3.2µM*,-50*
O=S(=O)(Nc1c(S(=O)(=O)c2ccccc2)c2nc3ccccc3nc2n1C1CCCCC1)c1ccccc1,?,-2%,?,-53*
CCSc1nc2ccccc2n1C(=O)/C=C\c1ccc(OC)c(OC)c1,?,-18%,10µM*,-2
COC(=O)[C@@H]1C[C@H]1[C@@H](NC(=O)Oc1ccc(F)cc1)c1ccccc1,3%,-15%,?,0
O=C(Cn1ncc2c3ccccc3n(Cc3cccc(Cl)c3)c2c1=O)Nc1ccc(F)cc1F,4%,-9%,-6%,/
Cc1ccc(C2CC(=O)Oc3cc4c(cc32)OCO4)cc1 (configuration not stated),-11%[81.3 µM],?,?,-24
Cc1cc(C)c(Cn2c3ccccc3c3cnn(CC(=O)N4CCCCCC4)c(=O)c32)c(C)c1,-5%,-2%,?,/
CC(=O)c1ccccc1OCC(O)Cn1c(CO)nc2ccccc21 (configuration not stated),9%,-5%,-2%,/
O=S(=O)(c1ccccc1)c1nc(-c2ccccc2)oc1N1CCN(c2cccc(Cl)c2)CC1,-12%,-11%,1%,/
COc1ccc(O[C@H]2C=C[C@@H](c3ccccc3)O[C@@H]2CO/N=C(\C)CCN2CCCc3nc(C)c(C)cc32)cc1,12%[11.6 µM],-2%[11.6 µM],-2%[11.5 µM],-2
O=C1C(Nc2cccc(O)c2)=C(N2CCCCC2)C(=O)c2ccccc21,?,18µM*[quencher],14µM*,-51*
Cc1cccc(COCCN2CCN(S(=O)(=O)c3ccccc3)CCC2=O)c1,2%,-6%,-4%,0
COc1ccc(S(=O)(=O)N(C(=O)c2ccco2)c2cc3sc(=O)oc3c3ccccc23)cc1,20µM*,?,13µM*,-10
CC1CN(C(=O)N2CCC(C(=O)NC3CCCCCC3)CC2)c2ccccc2O1 (configuration not stated),?,2%,9%,/
CCOc1ccc(NC(=O)CN(C)S(=O)(=O)c2ccc3[nH]c4c(c3c2)CCCC4)cc1,4%,14µM*[quencher],-16%,/
Cc1nc(-c2ccc(S(=O)(=O)NCc3ccc(OC(C)C)cc3)cc2)co1,1%,-21%,-14%,/
CN(C)c1ccc(N=Nc2ccc(S(=O)(=O)O)cc2)c2ccccc12,2%,?,5µM*,5
Cc1ccc(C(=O)C(C)CN2CCCCC2)cc1 (configuration not stated),-13%,-7%,2%,2
